Compound activity as filed in PubChem BioAssay.
POLI inh: DNA polymerase iota (human) inhibition; Q9UNA4; Pol iota fluorescent replication assay, 10 min; Potency, µM (top dose mostly 115 µM), for inactives: at the highest dose activity, negative = inhibition, usual class: inhibitors; hit rate 1% among 390,000
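Fluorescent replication assay read twice, at 0 min and 10 min after adding 50 nM (final) substrate. Enzyme (10 nM) and compounds were first incubated 15 min at room temperature; enzyme-free buffer wells were negative controls.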
WRN helicase inh: WRN helicase (human) inhibition | Potency, µM (doses to about 114 µM), for the others: top-dose activity change, negative = inhibition, most hits filed as inhibitors | AID 651768 | hit rate 0.46% among 360,000 | WRN helicase unwinding, fluorescent forked duplex, kinetic | Q14191; also: % is scaled to controls: 0 for no effect and ±100 for the full control effect; nearly all actives have a fitted effect of over 55% in size
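WRN at 20 nM final was preincubated with compound for 15 min at room temperature; reaction started with 100 nM forked duplex oligonucleotide carrying fluorophore and quencher plus 2 mM ATP (final). Unwinding followed kinetically by red fluorescence (ex 525/em 598 nm).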
POLB inh: DNA polymerase beta (human) inhibition | P06746 | Pol beta primer extension/strand displacement, fluorescence kinetic | Potency, µM (highest dose often 114 µM), for inactives: at the top dose activity change, negative = inhibition, hits mostly inhibitors | hit rate 1.3% among 340,000; also: % is scaled to controls: 0 for no effect and ±100 for the full control effect
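Homogeneous kinetic assay of primer extension and strand displacement by 10 nM Pol beta, preincubated 15 min at room temperature with compound before 50 nM substrate (final) was added. Read at 0 and 10 min; four-parameter Hill fit.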
Pol eta inh-1: DNA polymerase eta (human) inhibition | Q9Y253 | recombinant Pol eta, fluorescent DNA replication assay | Potency, µM (highest dose often 114 µM), without a hit: top-dose activity change, negative = inhibition, actives largely listed as inhibitors | hit rate 1.2% among 390,000; also: % is scaled to controls: 0 for no effect and ±100 for the full control effect
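Pol eta at 10 nM preincubated with compounds 15 min at room temperature; reaction started with fluorescent substrate (50 nM final) and read kinetically at 0 and 10 min.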
Pol kappa inh-1: DNA polymerase kappa (human) inhibition | hit rate 0.53% among 400,000 | Q9UBT6 | purified Pol kappa, fluorescent DNA synthesis assay, 10 min | AID 588579 | Potency, µM (doses to about 107 µM), inactives show at the top dose activity, negative = inhibition, most hits filed as inhibitors; also: % is scaled to controls: 0 for no effect and ±100 for the full control effect
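10 nM Pol kappa was preincubated with compounds for 15 min at room temperature. Reaction started with 50 nM (final) substrate. Fluorescence read kinetically at 0 and 10 min.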
L3MBTL1 block: inhibitors of human L3MBTL1; Q9Y468; AlphaScreen L3MBTL1–H3K9me1 peptide binding; Potency, µM (doses to about 57.1 µM), inactives show at the highest dose activity, negative = inhibition, actives largely listed as inhibitors; hit rate 0.66% among 230,000; also: % is scaled to controls: 0 for no effect and ±100 for the full control effect; nearly all actives have a fitted effect of over 60% in size
Target sequence (Q9Y468 whole entry, looked up): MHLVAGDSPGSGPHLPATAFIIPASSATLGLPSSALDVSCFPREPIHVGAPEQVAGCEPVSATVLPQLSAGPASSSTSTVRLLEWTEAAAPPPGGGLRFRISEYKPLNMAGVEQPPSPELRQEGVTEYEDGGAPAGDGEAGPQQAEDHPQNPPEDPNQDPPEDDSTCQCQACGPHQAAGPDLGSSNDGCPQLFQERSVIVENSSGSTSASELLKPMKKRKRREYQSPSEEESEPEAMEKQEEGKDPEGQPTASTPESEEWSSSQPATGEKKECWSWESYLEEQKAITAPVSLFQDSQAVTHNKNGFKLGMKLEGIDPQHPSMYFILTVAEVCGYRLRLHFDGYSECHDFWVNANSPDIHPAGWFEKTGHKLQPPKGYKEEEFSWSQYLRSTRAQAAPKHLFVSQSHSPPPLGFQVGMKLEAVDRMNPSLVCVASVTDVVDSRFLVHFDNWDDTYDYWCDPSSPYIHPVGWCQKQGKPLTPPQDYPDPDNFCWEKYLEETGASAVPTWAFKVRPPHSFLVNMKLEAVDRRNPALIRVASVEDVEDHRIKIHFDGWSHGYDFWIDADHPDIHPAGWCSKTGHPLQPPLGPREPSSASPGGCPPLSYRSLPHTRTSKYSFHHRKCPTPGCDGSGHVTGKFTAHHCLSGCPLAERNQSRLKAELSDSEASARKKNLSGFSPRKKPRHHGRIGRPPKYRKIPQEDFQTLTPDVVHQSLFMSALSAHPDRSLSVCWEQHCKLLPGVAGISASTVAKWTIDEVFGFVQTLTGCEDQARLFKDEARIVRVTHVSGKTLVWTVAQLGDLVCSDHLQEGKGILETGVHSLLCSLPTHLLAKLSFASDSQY
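AlphaScreen proximity signal between nickel-chelate acceptor and streptavidin donor beads (final 10 ug/mL) reports binding of 50 nM L3MBTL1 to 75 nM biotin-H3 K9me1 peptide; complex incubated with compounds 30 min at room temperature; cefsulodin titration as control.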
POLI cherry-pick: Inhibitors of human DNA polymerase iota, confirmation; shares compounds with Pol kappa inh-1; Pol iota primer extension, TAMRA/BHQ fluorescence; Potency, µM, hits mostly inhibitors; hit rate 77% among 1,500; AID 720496
Pol kappa inh-2: confirmation of human DNA polymerase kappa inhibitors; purified Pol-kappa, fluorescent strand-displacement substrate; Potency, µM, hits mostly inhibitors; shares compounds with Pol eta inh-1; hit rate 76% among 920
Pol eta inh-2: confirmation of human DNA polymerase eta inhibitors; shares compounds with Pol eta inh-1; Pol eta primer extension, TAMRA/BHQ fluorescence, 10 min; Potency, µM, hits mostly inhibitors; hit rate 64% among 2,600
* = called active by the depositor; ? = inconclusive; / = not tested or not shown; [ ] = remark or other dose. Most compounds without a hit are left out; they make up all but 2.5% or so of the library. Calls follow the shape of the dose curve; as a rule, active = well fitted curve in the direction sought with a large enough effect; inconclusive = small, poorly fitted or top-dose-only effect, or another doubt; inactive = no such curve, though single readings can be large; an effect the other way counts as inactive or inconclusive. Potency is read from the fitted curve at half-maximal effect.

SMILES | POLI inh | WRN helicase inh | POLB inh | Pol eta inh-1 | Pol kappa inh-1 | L3MBTL1 block | POLI cherry-pick | Pol eta inh-2 | others
O=C(c1ccc2c3n(nc2c1)-c1ccccc1CO3)N1CCOCC1 | 26% | 10% | -14% | -14% | 12% | / | / | /
Cc1[nH]n(-c2ccccc2)c(=O)c1C(c1cc(Cl)ccc1O)c1c(C)[nH]n(-c2ccccc2)c1=O | ? | / | 18% | ? | -9% | / | / | /
Cc1ccccc1NC(=O)C1CCN(S(=O)(=O)c2c(C)noc2/C=C/c2ccco2)CC1 | -12% | / | 41% | 8% | 4% | / | / | /
C=CCOc1cccc(/C=C\c2nc(O)c([N+](=O)[O-])c(=O)[nH]2)c1 | ? | -16%[57.1 µM] | -22% | -11% | -4% | / | / | /
CCCCOc1ccc(C(=O)N(Cc2ccco2)Cc2ccco2)cc1 | ? | / | 22µM* | 32µM* | -37% | / | 67* | 54* | Pol kappa inh-2=15*
COCCN1C(=O)C(=O)/C(=C(/O)c2cccc(OC)c2)C1c1ccco1 (stereo not given) | ? | -10%[11.6 µM] | 32µM* | 10µM* | ? | ? | ? | 60*
COC(=O)c1ccc(O)cc1 | 137% | -5% | 35% | -16% | -4% | / | / | /
CCc1cccc(NC(=O)c2cn3c4c(ccc(Cl)c4c2=O)OC(C)C3)c1 (stereo not given) | -14% | / | 0% | 3% | -3% | / | / | /
COc1cc2sc3cc(NCc4ccc5c(c4)OCO5)ccc3c(=O)c2cc1OC | 0% | -5% | / | -12% | -9% | -7% | / | /
Nc1c(/C=C2/C=CC(=O)C(O)=C2)c(=O)nc2sc(CC(=O)N3CCCC3)nn12 | 3.2µM* | 40µM* | 7.9µM* | 4µM* | ? | / | 24* | 5.4*
Cc1cc(C)n(-c2nc3cc(Cl)c(Cl)cc3nc2Nc2c(C)cccc2C)n1 | 23% | / | 2% | 9% | 5% | / | / | /
COc1ccc(-c2cn3c(n2)sc2cc(C(=O)NCCCN4CCN(C)CC4)ccc23)cc1 | 6% | / | 2% | ? | -18% | / | / | /
Oc1ccc(C=Nc2ccc(N3CCOCC3)cc2)c(O)c1 | ? | -23%[57.1 µM] | 4% | 14µM* | -41% | / | ? | ?
O=C1CC(NNC(=O)c2ccc(Br)cc2)C(=O)N1 (stereo not given) | 57% | -7% | 11% | -16% | 7% | -8% | / | /
Cc1c(C(=O)Nc2nc(-c3ccccn3)cs2)oc2ccccc12 | ? | -8% | / | ? | ? | ? | / | /
C/C(=N\NC(=O)c1cc(-c2cccc([N+](=O)[O-])c2)n[nH]1)c1ccccc1O | -11% | ? | 11µM* | 8.9µM* | -32% | ? | 47* | / | Pol kappa inh-2=84*
CCN1C(=O)c2ccccc2S(=O)(=O)c2ccc(C(=O)NCc3ccc(OC)cc3)cc21 | -12% | / | 2% | -1% | -17% | / | / | /
CCCCCCCCCCCCCCCCCCNc1ccn(C2OC(COP(=O)(O)OCC3OC(n4cc(F)c(=O)[nH]c4=O)CC3O)C(O)C2O)c(=O)n1 (stereo not given) | 18µM* | 40µM* | / | 14µM* | 45µM* | / | 42* | 43* | Pol kappa inh-2=27*
COc1ccccc1C(CCN(Cc1cccs1)C(C)=O)c1ccco1 (stereo not given) | 22µM* | ? | 28µM* | 25µM* | -36% | -2% | ? | 76*
COC(=O)c1ccccc1-c1c2ccc(=N)cc-2oc2cc(N)ccc12 | 79µM* | 4.7µM* | / | 50µM* | 28µM* | 17% | 24* | 76* | Pol kappa inh-2=47*
COC(=O)c1ccccc1-c1ccc(/C=N/NC(=O)c2cc3ccccc3o2)o1 | -14% | -14% | ? | -13% | -6% | -6% | / | /
O=C(CCC(=O)N1CCOc2ccc(Cl)cc21)NCCCN1CCN(c2ccccc2F)CC1 | 18% | 3% | -19% | -20% | 7% | 3% | / | /
CCCNC(=S)N1CC2(C)CN(C(=O)C(=O)OC)CC(C)(C1)C2=O | -5% | 8% | -15% | -9% | -3% | / | / | /
CC(Sc1ccsc1[N+](=O)[O-])C(=O)NCc1ccccc1 (stereo not given) | / | / | 2% | / | / | -6% | / | /
COC(=O)C1CC(=O)c2sccc2C1 (stereo not given) | 147% | 2% | 37% | -19% | -2% | 10% | / | /
SMILES | POLI inh | WRN helicase inh | POLB inh | Pol eta inh-1 | Pol kappa inh-1 | L3MBTL1 block | POLI cherry-pick | Pol eta inh-2 | others
C[C@@H]1CN([C@@H](C)CO)C(=O)c2cc(N(C)C)ccc2O[C@@H]1CN(C)Cc1ccncc1 | 2% | 0% | / | -8% | 3% | -2% | / | /
CCOC(=O)C1=C(C)N=c2s/c(=C/c3ccc(OCC(=O)O)cc3)c(=O)n2C1c1ccc(OC)cc1OC (stereo not given) | ? | -6% | -5% | 28µM* | ? | -7% | 34* | 67* | Pol kappa inh-2=30*
COc1cc2c(oc(=O)c3cc(C)cc(OC)c32)c2c(C3OC(C)C(O)C(C)(O)C3O)ccc(O)c12 (stereo not given) | 14µM* | ? | / | 4µM* | 40µM* | / | 30* | 21*
O=C(O)Cc1c[nH]c2ccccc12 | 6% | -9% | / | -11% | -8% | / | / | /
C#CCN1C(=O)S/C(=C\c2ccc(-c3ccc(C(=O)O)cc3C)o2)C1=O | 8.9µM* | ? | 16µM* | 7.1µM* | 18µM* | 5µM* | 15* | 8.5*
O=S(=O)(/N=C(/Nc1ccc(F)cc1F)c1ccccc1)c1ccccc1 | 11% | -22% | 11% | -15% | -10% | -13% | / | /
O=C(O)c1ccc(Nc2nc(-c3cc4ccccc4oc3=O)cs2)cc1O | 22µM* | ? | 100µM* | 25µM* | 56µM* | ? | ? | 67* | Pol kappa inh-2=75*
O=c1cc(-c2ccc(O)c(O)c2)oc2cc(O)c(C3OC(CO)C(O)C(O)C3O)c(O)c12 (stereo not given) | 10µM* | ? | 4.5µM* | 3.2µM* | 20µM* | 16µM* | 42* | 19*
Cc1ccc(C)c(OCC(=O)Nc2cc(NC(=O)COc3cc(C)ccc3C)cc(C(=O)O)c2)c1 | ? | ? | 0% | 50µM* | -13% | 1% | / | 67*
